Data taken from the supplement of paper PMC10849652.
About 8,800 targets were measured; listed, in parts, are those with a hit and a random draw of the rest. About 0.5% of all pairs of compound and target were hits. A number with no mark means an inactive call.

How the values were obtained:
Assay in all cases: log2 fold change, soluble protein after heating vs DMSO (PISA); higher = thermal stabilisation; K562 lysate, 10 uM; active = over 0.2 and 3.5 SD of the protein, either way, in both replicates (recomputed)
[1] = compound: C1=CC=C(C=C1)[C@H](COC2=CC3=C(C=C2)NC(=O)N3)NC(=O)C4=CC=CN(C4=O)CC5=CC(=C(C=C5)F)F
In short: (§1)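 Dounce homogenisation of K562 pellets in PBS pH 7.4 with 1 mM MgCl2 produced a crude extract, used at 1 mg/mL protein. Exposure to 10 μM compound lasted 30 min, and aliquots were then heated for 3 min across 48°C-58°C, pooled and brought to 0.5% NP-40 at 4°C. The supernatant after 21,000xg for 90 min was quantified by TMTpro 16plex LC-MS/MS with channel sums equalised. Duplicate values are given as log-two fold change in thermal stability relative to solvent controls.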

[2] = compound: CC1=C(SC2=C1C(=N[C@H](C3=NN=C(N32)C)CC(=O)N)C4=CC=C(C=C4)Cl)C
In short: as §1

[3] = compound: CC1=C2C(=CC=C1)N=C(N(C2=O)C3=CC=CC=C3C)CN4C=NC5=C(N=CN=C54)N
In short: as §1

[4] = compound: Cc1sc2c(c1C)C(c1ccc(Cl)cc1)=N[C@@H](CC(=O)OC(C)(C)C)c1nnc(C)n1-2
In short: as §1

[5] = compound: c1ccc([C@@H]2C[C@H]2NC2CCNCC2)cc1
In short: as §1

Sequence of UniProt Q9H2H8 (Q9H2H8 whole entry, looked up): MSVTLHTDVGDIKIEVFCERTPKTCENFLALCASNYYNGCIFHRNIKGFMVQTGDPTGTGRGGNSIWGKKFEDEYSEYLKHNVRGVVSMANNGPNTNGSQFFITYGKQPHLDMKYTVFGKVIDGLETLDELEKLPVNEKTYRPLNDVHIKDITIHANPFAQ
Sequence of UniProt P78395 (P78395 whole entry, looked up): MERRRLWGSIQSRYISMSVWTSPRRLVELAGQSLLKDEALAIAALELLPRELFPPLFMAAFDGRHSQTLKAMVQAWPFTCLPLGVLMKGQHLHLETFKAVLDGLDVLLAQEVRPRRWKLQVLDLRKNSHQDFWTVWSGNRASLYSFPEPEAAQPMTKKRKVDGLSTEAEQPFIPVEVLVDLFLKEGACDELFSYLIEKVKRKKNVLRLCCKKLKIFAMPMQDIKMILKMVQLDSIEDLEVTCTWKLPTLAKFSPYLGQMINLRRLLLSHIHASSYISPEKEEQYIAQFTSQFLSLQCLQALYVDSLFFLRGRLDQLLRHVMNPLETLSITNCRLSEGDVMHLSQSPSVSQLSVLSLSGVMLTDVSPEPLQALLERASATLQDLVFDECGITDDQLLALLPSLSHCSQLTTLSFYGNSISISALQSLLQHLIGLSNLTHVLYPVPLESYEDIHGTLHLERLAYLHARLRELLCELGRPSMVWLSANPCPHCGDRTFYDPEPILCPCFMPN
Sequence of UniProt Q13442 (Q13442 whole entry, looked up): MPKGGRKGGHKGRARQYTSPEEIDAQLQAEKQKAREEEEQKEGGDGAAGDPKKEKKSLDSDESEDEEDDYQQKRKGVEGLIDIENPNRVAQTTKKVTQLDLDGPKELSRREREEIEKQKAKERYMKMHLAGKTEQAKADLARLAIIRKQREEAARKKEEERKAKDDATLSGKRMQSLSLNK
Sequence of UniProt P14314 (P14314 whole entry, looked up): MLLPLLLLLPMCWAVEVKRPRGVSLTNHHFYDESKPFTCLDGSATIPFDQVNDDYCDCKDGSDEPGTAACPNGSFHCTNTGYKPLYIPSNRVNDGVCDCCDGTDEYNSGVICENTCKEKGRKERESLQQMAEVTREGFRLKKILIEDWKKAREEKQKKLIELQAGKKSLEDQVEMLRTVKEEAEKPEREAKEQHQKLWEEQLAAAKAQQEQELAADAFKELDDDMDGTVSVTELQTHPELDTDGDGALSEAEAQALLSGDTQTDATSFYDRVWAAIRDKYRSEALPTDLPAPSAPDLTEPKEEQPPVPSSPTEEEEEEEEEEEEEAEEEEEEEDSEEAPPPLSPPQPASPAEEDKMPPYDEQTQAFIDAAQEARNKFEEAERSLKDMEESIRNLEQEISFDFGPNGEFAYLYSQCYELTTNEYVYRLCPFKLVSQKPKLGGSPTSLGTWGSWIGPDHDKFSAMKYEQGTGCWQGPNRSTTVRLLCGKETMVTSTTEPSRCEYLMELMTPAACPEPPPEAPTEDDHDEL
Sequence of UniProt Q16877 (Q16877 whole entry, looked up): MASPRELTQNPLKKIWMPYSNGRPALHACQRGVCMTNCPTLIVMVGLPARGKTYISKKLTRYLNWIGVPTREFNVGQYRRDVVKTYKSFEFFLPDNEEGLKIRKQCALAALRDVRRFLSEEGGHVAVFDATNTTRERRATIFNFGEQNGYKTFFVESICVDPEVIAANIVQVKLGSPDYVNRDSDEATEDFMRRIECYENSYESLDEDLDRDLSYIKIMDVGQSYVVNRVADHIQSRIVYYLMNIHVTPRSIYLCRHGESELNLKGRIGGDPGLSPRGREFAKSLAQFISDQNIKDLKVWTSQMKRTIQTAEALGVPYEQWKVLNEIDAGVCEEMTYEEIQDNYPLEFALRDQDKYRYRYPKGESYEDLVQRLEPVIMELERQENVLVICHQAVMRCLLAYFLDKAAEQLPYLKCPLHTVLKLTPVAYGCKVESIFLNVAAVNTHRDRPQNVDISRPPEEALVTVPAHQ
Sequence of UniProt O95336 (O95336 whole entry, looked up): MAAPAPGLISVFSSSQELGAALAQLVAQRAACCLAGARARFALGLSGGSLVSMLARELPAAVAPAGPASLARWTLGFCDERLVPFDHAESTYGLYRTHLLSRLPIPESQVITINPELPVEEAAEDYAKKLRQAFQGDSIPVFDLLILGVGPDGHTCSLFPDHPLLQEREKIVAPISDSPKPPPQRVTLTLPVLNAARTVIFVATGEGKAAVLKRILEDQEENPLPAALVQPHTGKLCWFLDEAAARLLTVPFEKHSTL
Sequence of UniProt Q13356 (Q13356 whole entry, looked up): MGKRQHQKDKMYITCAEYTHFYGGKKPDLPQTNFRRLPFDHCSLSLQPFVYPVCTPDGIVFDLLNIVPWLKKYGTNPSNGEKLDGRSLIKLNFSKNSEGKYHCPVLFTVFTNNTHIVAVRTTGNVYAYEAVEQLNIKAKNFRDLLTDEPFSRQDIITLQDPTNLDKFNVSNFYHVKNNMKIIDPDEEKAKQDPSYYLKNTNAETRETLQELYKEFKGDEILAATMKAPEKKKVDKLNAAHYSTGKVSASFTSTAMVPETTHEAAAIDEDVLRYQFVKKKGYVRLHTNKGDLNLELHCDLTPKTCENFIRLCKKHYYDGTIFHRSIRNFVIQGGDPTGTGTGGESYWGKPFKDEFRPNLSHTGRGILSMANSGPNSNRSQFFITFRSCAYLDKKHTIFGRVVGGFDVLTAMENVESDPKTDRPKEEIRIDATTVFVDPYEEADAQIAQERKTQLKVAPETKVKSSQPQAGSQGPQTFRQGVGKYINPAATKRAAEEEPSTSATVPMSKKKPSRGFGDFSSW
Sequence of UniProt P45877 (P45877 whole entry, looked up): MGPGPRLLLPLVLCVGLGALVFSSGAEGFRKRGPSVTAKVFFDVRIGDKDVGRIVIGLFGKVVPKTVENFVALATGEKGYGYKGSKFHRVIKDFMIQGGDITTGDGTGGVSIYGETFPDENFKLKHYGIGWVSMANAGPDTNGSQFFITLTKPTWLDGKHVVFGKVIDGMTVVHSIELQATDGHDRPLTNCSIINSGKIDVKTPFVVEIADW
Sequence of UniProt O00329 (O00329 whole entry, looked up): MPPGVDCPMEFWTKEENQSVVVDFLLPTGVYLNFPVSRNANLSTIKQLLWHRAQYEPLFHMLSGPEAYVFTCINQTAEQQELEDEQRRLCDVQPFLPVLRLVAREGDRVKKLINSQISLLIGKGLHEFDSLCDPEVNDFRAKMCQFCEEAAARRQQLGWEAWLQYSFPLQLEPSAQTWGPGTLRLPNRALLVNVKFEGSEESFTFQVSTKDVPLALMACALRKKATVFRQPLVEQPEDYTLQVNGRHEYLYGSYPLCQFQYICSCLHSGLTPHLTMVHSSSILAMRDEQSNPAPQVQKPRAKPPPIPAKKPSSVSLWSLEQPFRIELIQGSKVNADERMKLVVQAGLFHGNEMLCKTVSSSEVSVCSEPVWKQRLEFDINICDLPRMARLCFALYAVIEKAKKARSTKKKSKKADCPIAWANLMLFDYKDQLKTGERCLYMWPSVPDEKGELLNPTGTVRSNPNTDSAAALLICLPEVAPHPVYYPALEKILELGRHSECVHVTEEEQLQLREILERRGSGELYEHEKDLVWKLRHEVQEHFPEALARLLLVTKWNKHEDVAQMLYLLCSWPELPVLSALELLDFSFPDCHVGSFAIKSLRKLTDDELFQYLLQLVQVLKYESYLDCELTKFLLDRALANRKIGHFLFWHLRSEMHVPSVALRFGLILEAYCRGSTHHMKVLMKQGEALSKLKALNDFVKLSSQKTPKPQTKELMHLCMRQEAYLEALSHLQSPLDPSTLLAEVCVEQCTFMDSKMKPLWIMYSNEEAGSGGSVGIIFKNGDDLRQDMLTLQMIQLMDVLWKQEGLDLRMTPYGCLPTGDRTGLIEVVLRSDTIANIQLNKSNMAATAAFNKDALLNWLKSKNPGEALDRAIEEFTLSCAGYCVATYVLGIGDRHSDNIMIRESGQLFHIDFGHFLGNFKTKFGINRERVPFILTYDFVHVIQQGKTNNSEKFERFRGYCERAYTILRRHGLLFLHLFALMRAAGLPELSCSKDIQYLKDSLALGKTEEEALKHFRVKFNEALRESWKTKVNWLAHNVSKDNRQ
Sequence of UniProt Q9BUL8 (Q9BUL8 whole entry, looked up): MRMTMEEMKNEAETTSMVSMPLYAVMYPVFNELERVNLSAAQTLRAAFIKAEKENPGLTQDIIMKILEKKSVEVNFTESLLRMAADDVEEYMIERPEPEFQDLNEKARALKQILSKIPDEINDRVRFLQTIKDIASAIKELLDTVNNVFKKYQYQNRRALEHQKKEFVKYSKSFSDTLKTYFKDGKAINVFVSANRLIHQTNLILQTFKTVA
Sequence of UniProt O00264 (O00264 whole entry, looked up): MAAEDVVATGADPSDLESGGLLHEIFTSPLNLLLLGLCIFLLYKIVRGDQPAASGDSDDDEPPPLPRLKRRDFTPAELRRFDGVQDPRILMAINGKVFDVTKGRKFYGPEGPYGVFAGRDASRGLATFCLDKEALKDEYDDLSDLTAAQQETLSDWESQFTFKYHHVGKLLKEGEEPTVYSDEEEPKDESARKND
Sequence of UniProt P13667 (P13667 whole entry, looked up): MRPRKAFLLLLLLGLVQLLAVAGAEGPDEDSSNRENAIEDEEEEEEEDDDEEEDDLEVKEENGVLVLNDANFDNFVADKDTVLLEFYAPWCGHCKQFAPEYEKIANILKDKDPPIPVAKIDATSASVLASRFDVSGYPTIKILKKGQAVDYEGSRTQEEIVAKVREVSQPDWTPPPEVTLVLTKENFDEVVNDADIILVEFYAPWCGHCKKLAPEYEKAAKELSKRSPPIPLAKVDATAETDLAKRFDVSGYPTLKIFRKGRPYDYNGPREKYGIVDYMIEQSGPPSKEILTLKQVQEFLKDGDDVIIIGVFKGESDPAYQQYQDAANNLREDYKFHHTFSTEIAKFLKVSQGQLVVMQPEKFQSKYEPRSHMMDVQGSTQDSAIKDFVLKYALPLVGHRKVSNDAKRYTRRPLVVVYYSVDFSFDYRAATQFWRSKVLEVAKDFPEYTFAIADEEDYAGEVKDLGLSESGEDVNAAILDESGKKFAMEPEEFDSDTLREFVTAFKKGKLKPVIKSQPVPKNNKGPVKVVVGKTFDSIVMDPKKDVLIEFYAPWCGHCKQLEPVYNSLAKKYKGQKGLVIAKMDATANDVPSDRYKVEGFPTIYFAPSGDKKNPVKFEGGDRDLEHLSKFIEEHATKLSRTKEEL

Target | log2 fold change [1] | log2 fold change [2] | log2 fold change [3] | log2 fold change [4] | log2 fold change [5]
PDF (UniProt Q9HBH1) | -0.056 | -0.007 | -0.024 | 0.024 | 0.028
PRIMPOL (UniProt Q96LW4) | 0.009 | 0.009 | -0.015 | -0.024 | –
PGRMC1 (UniProt O00264) | 0.073 | -0.038 | 0.008 | -0.031 | -0.039
PRIM2 (UniProt P49643) | 0.004 | 0.026 | 0.016 | 0.009 | 0.028
PTK2 (UniProt Q05397) | 0.006 | -0.027 | -0.003 | 0.023 | -0.131
PRMT5 (UniProt O14744) | -0.01 | 0.031 | 0.006 | -0.013 | 0.002
POLA1 (UniProt P09884) | 0.006 | 0.01 | 0.037 | -0.002 | 0.002
PRC1 (UniProt O43663) | 0.089 | 0.037 | 0.026 | 0.03 | 0.043
PXMP4 (UniProt Q9Y6I8) | -0.096 | -0.022 | -0.026 | -0.191 | 0.041
PTMA (UniProt P06454) | 0.015 | 0.018 | 0.01 | -0.004 | 0.241
PDCD6IP isoform 2 (UniProt Q8WUM4) | -0.019 | -0.004 | 0.018 | 0.02 | 0.056
PIR (UniProt O00625) | -0.013 | 0.017 | 0.026 | 0.009 | 0.06
PPIC (UniProt P45877) | 0.209 | -0.242 | 0.12 | 0.005 | 0.055
POLR2M (UniProt Q6EEV4) | 0.01 | 0.042 | -0.084 | 0.132 | 0.012
PPP3CA isoform 2 (UniProt Q08209) | -0.026 | -0.115 | -0.017 | 0.004 | 0.043
PRPF38A (UniProt Q8NAV1) | 0.034 | -0.055 | -0.08 | -0.024 | -0.133
PI4K2A (UniProt Q9BTU6) | 0.028 | 0.056 | -0.007 | -0.002 | 0.001
PEX2 (UniProt P28328) | -0.243 | 0.053 | -0.048 | 0.116 | -0.365
PRRC2A (UniProt P48634) | -0.047 | 0.003 | 0.001 | 0.017 | -0.02
PFKFB3 isoform 4 (UniProt Q16875) | -0.04 | 0.047 | 0.057 | 0.018 | 0.041
PIK3C3 (UniProt Q8NEB9) | -0.041 | -0.032 | -0.036 | -0.014 | -0.114
PDCD10 (UniProt Q9BUL8) | -0.005 | 0.02 | -0.013 | -0.042 | -0.064
PDXK (UniProt O00764) | 0.014 | -0.039 | -0.029 | -0.028 | -0.056
PTPN6 isoform 4 (UniProt P29350) | 0.12 | 0.029 | 0.063 | 0.047 | 0.133
PHKB isoform 3 (UniProt Q93100) | 0.015 | 0.011 | 0.042 | -0.012 | -0.066
PRKCSH (UniProt P14314) | 0 | -0.002 | -0.017 | 0.041 | 0.021
PFKFB4 (UniProt Q16877) | -0.066 | 0.023 | 0.059 | -0.053 | -0.007

Target | log2 fold change [1] | log2 fold change [2] | log2 fold change [3] | log2 fold change [4] | log2 fold change [5]
PLEKHO2 (UniProt Q8TD55) | -0.158 | 0.077 | -0.076 | -0.107 | 0.043
PIM1 isoform 2 (UniProt P11309) | -0.115 | -0.046 | -0.127 | -0.025 | -0.191
PCBP2 isoform 3 (UniProt Q15366) | -0.011 | 0.017 | -0.041 | 0.061 | 0.05
PDCD6IP (UniProt Q8WUM4) | -0.077 | 0.086 | 0.037 | 0.043 | 0.085
PPIL3 (UniProt Q9H2H8) | 0.067 | -0.012 | 0.035 | 0.028 | -0.237 (active)
PLK1 (UniProt P53350) | 0.033 | 0.042 | 0.052 | -0.026 | 0.084
PPME1 isoform 4 (UniProt Q9Y570) | -0.004 | 0.013 | -0.019 | 0.021 | 0.007
PDE4DIP isoform 4 (UniProt Q5VU43) | -0.102 | 0.154 | 0.018 | -0.016 | -0.015
PDIA4 (UniProt P13667) | -0.004 | -0.006 | -0.009 | 0.002 | 0.037
PPOX (UniProt P50336) | 0.579 (active) | 0.012 | -0.009 | -0.02 | -0.023
PUF60 (UniProt Q9UHX1) | -0.017 | 0.006 | 0.004 | 0.028 | 0.059
PPP1R14C (UniProt Q8TAE6) | -0.019 | 0.024 | 0.051 | -0.078 | -0.147
PIK3CD (UniProt O00329) | -0.053 | 0.075 | 0.443 (active) | -0.027 | 0.043
PREP (UniProt P48147) | 0.006 | 0.02 | 0.013 | -0.02 | 0.03
PDAP1 (UniProt Q13442) | 0.004 | 0.042 | 0.008 | 0.084 | -0.112
PFKP (UniProt Q01813) | -0.005 | 0.02 | 0.043 | -0.031 | 0.027
PLEKHF1 (UniProt Q96S99) | -0.019 | 0.034 | 0.029 | 0.01 | 0.014
PMS1 (UniProt P54277) | -0.011 | -0.056 | 0 | -0.06 | -0.006
PUS3 (UniProt Q9BZE2) | -0.006 | -0.089 | -0.073 | 0.082 | 0.135
POLR2B (UniProt P30876) | -0.021 | 0.024 | 0.019 | 0.021 | 0.013
PPP2CA (UniProt P67775) | -0.108 | 0.037 | 0.037 | 0.092 | -0.092
PPIL2 (UniProt Q13356) | 0.036 | 0.005 | 0.029 | 0.082 | 0.011
PCBP2 (UniProt H3BRU6) | 0.166 | -0.15 | -0.208 | 0.104 | -0.11
PGLS (UniProt O95336) | -0.063 | -0.06 | 0.094 | -0.04 | 0.095
PLEKHA5 isoform 6 (UniProt Q9HAU0) | 0 | -0.112 | -0.06 | -0.013 | 0.045
PRAME (UniProt P78395) | -0.009 | 0.014 | 0.014 | -0.008 | 0.026
